This is a sample that favours compounds with a hit; in the whole collection about 6.5% have one here.
TGFb inhibitor: inhibitors of TGF-b signaling | HepG2 CAGA-GFP TGF-b/SMAD3 reporter, GFP fluorescence, 18 h; TGF-beta stimulated, 500 pg/mL final | Potency, µM (titrated, usually from 46.1 µM), for inactives: top-dose activity, negative = inhibition, hits mostly inhibitors | 410,000 tested, 1.2% active; note: potency is the fitted concentration of half-maximal effect; % is set by controls: 0 for no effect and ±100 for the full control effect; nearly all actives have a fitted effect of over 65% in size
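Using HEPG2 CAGA-GFP reporter cells at 1000 cells/well, we pinned test compounds, stimulated with recombinant TGF-beta (500 pg/mL final) and measured total well GFP after 18 h.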
HT1080NT lethal: kills 2HG-producing HT-1080-NT fibrosarcoma cells; HT-1080-NT fibrosarcoma viability, CellTiter-Glo ATP luminescence, 48 h; Potency, µM (titrated, usually from 46.1 µM), for the others: at the top dose activity, negative = less viability, usual class: cytotoxic; 360,000 tested, 1.6% active;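 note: NT is the 2HG producing partner of a matched IDH1 knockdown line; potency is the fitted concentration of half-maximal effect; 0% = DMSO-treated cells and -100% = media-only wells without cells; nearly all actives have a fitted effect of over 55% in size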
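A 48-hour cytotoxicity screen used HT-1080-NT cells plated 2 hours before compound delivery. ATP-based CellTiter-Glo luminescence measured viability, normalized to DMSO and no-cell controls.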
HT1080 IDH1KD tx: toxicity to HT-1080 IDH1 knockdown cells (counter line); 360,000 tested, 2% active; Potency, µM (highest dose often 46.1 µM), inactives show top-dose activity, negative = toxicity, hits mostly cytotoxic; HT-1080 IDH1 knockdown viability, ATP luminescence, 48 h;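 note: potency is the fitted concentration of half-maximal effect; 0% = DMSO wells and -100% = cell-free medium wells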
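HT-1080-IDH1KD cells (IDH1 knocked down), 750/well in RPMI with 5% FBS, treated with compound 48 h at 37 degrees C. Viability by CellTiter-Glo luminescence, normalised to DMSO and no-cell wells; concentration-response curves classed.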
HepG2 viability: counter-screen for TGF-b inhibitors: cytotoxicity in HepG2 cells; HepG2 CAGA-GFP viability, ATP luminescence, 18 h; Potency, µM (doses to about 46.1 µM), for the others: at the top dose activity change, negative = cytotoxicity, usual class: cytotoxic; 410,000 tested, 0.76% active; AID 588856; note: potency is the fitted concentration of half-maximal effect
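CellTiter-Glo luminescence gave cytotoxicity after 18 hours at 37 degrees C. The cells were HepG2 CAGA-GFP in 1% FBS DMEM, stimulated with 500 pg/mL TGF-beta after compound addition. %Activity was normalised to no-cell wells (complete cell-killing) and DMSO (no toxicity), and curves were fitted and classified.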
Giardia killer: Giardia lamblia killing | Giardia lamblia trophozoite viability | activity change, % at 7.66 µM, hits read low | 340,000 tested, 0.15% active | AID 540267; in the data active = activity change below about -80%; inconclusive = between about -30% and that limit;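 note: parasites exposed to compound for two days anaerobically before the ATP read; % is set by controls: 0 for no effect and ±100 for the full control effect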
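Killing of trophozoites was scored by loss of ATP luminescence after a 48 hrs anaerobic exposure to compounds at 37 deg C, using 100 cells per well.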
IL-1B inflam inh: blocks inflammasome-driven IL-1 beta release; activity change, % at 57.5 µM; AID 743279; THP-1 LPS/ATP IL-1B secretion, AlphaLISA, 16 h; stronger effect = lower value; 360,000 tested, 4.7% active; in the data active = activity change below about -50%; inconclusive = mostly about -30% to -49%; note: % is set by controls: 0 for no effect and ±100 for the full control effect
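THP-1 cells pretreated 1 hr with compounds (up to 57.5 uM final), then stimulated with LPS (250 ng/mL final) plus ATP (1.25 mM final); secreted IL-1B measured by AlphaLISA after 16 hr, decreased signal indicating inhibition.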
Active calls of the source: *; u = inconclusive; x = no result given. Unless noted, calls come from the whole dose curve; as a rule, active = well fitted curve in the direction sought with a large enough effect; inconclusive = small, poorly fitted or top-dose-only effect, or another doubt; inactive = no such curve, though single readings can be large; an effect the other way counts as inactive or inconclusive.

SMILES | TGFb inhibitor | HT1080NT lethal | HT1080 IDH1KD tx | HepG2 viability | Giardia killer | IL-1B inflam inh
CCOc1cc(CNc2ccc(O)cc2)cc(Br)c1OCc1ccccc1 | u | x | x | -79% | x | x
COc1ccc(-c2sc3cc(OC)c(OC)cc3c2-c2ccc(O)cc2)cc1 | u | u | u | -100% | -4 | -54*
O=C(N/N=C/c1cn(-c2ccccc2)nc1-c1cccs1)c1ccncc1 | -4% | 2% | -14% | -12% | 6 | -6
COc1ccc(S(=O)(=O)c2c(O)c3ccc(C(=O)NCc4ccc(Cl)cc4)cc3[nH]c2=O)cc1 | u | x | x | -14% | x | x
Nc1nc(-c2ccc(Br)cc2)c(S(=O)(=O)c2ccccc2)s1 | 9% | -2% | -1% | 6% | 3 | -69*
COc1ccc(COC(=O)Nc2cc3c(C(F)(F)F)nn(C)c3s2)cc1 | -4% | 14% | u | -39% | 8 | -1
COc1ccc(Cl)cc1NC(=O)COC(=O)/C=C/c1c(C)nn(C2CCS(=O)(=O)C2)c1Cl (stereo not drawn) | -2% | 4% | 11% | -4% | 3 | -2
COc1ccc(OC)c2c1C(=O)c1ccccc1C2=O | 43% | -8% | -15% | -1% | -17 | -16
COc1cccc(CNC(=O)Cc2c(C)c3c(cc(C)c4c(C)c(C)oc43)oc2=O)c1 | 15% | x | x | 0% | x | x
CCOC(=O)c1cnc2ccc(OCC)cc2c1Nc1ccc(OCc2ccccc2Cl)cc1 | -18% | x | x | -25% | x | x
Cc1nc(N2CCC3(CC2)OCCO3)c2nnn(Cc3ccccc3F)c2n1 | u | -2% | -17% | -18% | -18 | -60*
O=C(/C=C/c1ccc([N+](=O)[O-])cc1)NC1CC2CCC1C2 (stereo not drawn) | 1% | -9% | -14% | -7% | 8 | u
CN(CC(=O)Nc1cccc(Cl)c1)C1=NS(=O)(=O)c2ccccc21 | u | 4% | -4% | -4% | 1 | 9
Nc1ccc(C(CC(=O)O)n2cccc2)cc1 (stereo not drawn) | 3% | -4% | -2% | 7% | 34 | -7
Cc1ccc(C)c(-c2cc(C(=O)NC3CC3)c3ccccc3n2)c1 | -8% | -11% | -3% | -4% | -24 | 14
COc1ccc(CN2CCN(CC(O)Cn3c4ccccc4c4ccccc43)CC2)cc1 (stereo not drawn) | u | 18µM* | u | -108% | 4 | -57*
C/C(=N\NC(=O)c1ccc(-c2ccccc2)cc1)C1C(=O)c2ccccc2C1=O | 13µM* | -15% | -7% | -89% | -13 | 127
COc1ccc(C(=O)NNC(=O)CSc2nc(C(C)C)nc3ccccc23)cc1 | -27% | -24% | -9% | -17% | 5 | -93*
COc1ccc(NC(=O)C(C)NS(=O)(=O)c2ccc(NC(C)=O)cc2)cc1Cl (stereo not drawn) | 0% | 6% | 21% | 3% | 8 | -9
COc1ccc(NC(=O)Cc2ccc(Cl)cc2)cc1NC(=O)c1ccco1 | 3% | u | -23% | -8% | 11 | -56*
O=C(Nc1nnc(SCc2ccc(F)cc2)s1)C1Cc2ccccc2CN1C(=O)c1ccco1 (stereo not drawn) | -23% | -6% | -14% | -14% | 24 | -78*
O=C1c2ccccc2C(=O)c2c1cccc2N1CCOCC1 | 16% | 2% | 4% | 15% | -8 | -81*
Cc1[nH]c2ccc(C(=O)OC(C)C(=O)N(C)C3CCCCC3)cc2c1C (stereo not drawn) | 0% | -10% | -3% | -9% | -3 | -81*
Cc1ccc(N2C(=O)C(CC(=O)Nc3ccc(F)cc3)N(CCC3=CCCCC3)C2=O)cc1 (stereo not drawn) | 13µM* | x | x | -34% | x | x
Cc1ccc(C(=O)NC(=S)Nc2cccc(NC(=O)c3ccccc3Cl)c2)cc1[N+](=O)[O-] | 0% | -3% | 19% | -15% | 17 | -1
SMILES | TGFb inhibitor | HT1080NT lethal | HT1080 IDH1KD tx | HepG2 viability | Giardia killer | IL-1B inflam inh
O=C(c1cnc(N2CCN(c3ncccn3)CC2)c2ccccc12)N1CCN(c2ccccn2)CC1 | -11% | -21% | -16% | -9% | -6 | -66*
CCOC(=O)[C@H]1[C@H]2COc3ccc(Br)cc3[C@@H]2N2C(=O)CN(Cc3ccc(Cl)cc3)C(=O)[C@@]12C | 0% | -26% | -22% | -3% | -17 | -11
CC(=O)Nc1cccc(-c2csc(Nc3cc(C)ccn3)n2)c1 | u | u | -14% | -66% | 10 | -96*
Cc1ccc(C(=O)Nc2ncc(Cc3ccc(F)cc3)s2)o1 | 13% | -9% | u | 4% | -23 | -2
O=C1CC(c2ccccc2)Oc2ccccc21 (stereo not drawn) | 6% | -21% | -3% | -3% | -14 | u
CN(C)C(=S)N=c1ssc(=S)n1Cc1cccnc1 | 3.2µM* | -9% | -14% | -45% | 33 | 10
COC(=O)c1cccc(NC(=S)Nc2cccc(Cl)c2C)c1 | 16% | 15% | 11% | -8% | 0 | -7
CCC(C)(C(=O)NC1CCCC1)N(C(C)=O)c1ccc(C)cc1 (stereo not drawn) | -11% | -1% | -2% | 8% | -20 | -2
CCc1cccc(NC(=O)CCCCCC2NC(=O)NC2C)c1 (stereo not drawn) | -6% | 1% | -7% | 13% | 4 | -109*
COc1ccc(S(=O)(=O)NN(C)c2nc(C(F)(F)F)nc3ccccc23)cc1 | 3% | 21µM* | 16µM* | 2% | -24 | 23
Cc1cc(O)c(C(C)C)cc1NC(=O)Nc1cccc2ccccc12 | u | -14% | -9% | -11% | -1 | -66*
Cc1cc(C(=O)COc2ccc(F)cc2Br)c(C)n1C | 6% | 5% | 0% | -7% | -3 | u
O=C(CCl)NCc1cc(-c2ccc(Cl)cc2)no1 | u | 12µM* | 9.2µM* | -36% | -10 | -75*
Cc1ccc(-c2nn(CC(=O)NCc3cc(-c4nn(C)c(=O)c5ccccc45)ccc3C)c(=O)c3ccccc23)cc1 | 0% | u | u | 3.5µM* | -5 | 38
CCc1c(C2CC2)ncn1Cc1cccc(-c2ccccc2)c1 | x | 21µM* | 16µM* | x | x | -60*
COc1cccc(-c2ccc(NC(=O)C3CCCN(Cc4cnn(C)c4)C3)cc2)c1 (stereo not drawn) | -23% | u | 16µM* | -29% | 0 | 20

Source: PubChem (National Center for Advancing Translational Sciences (NCATS))
